# Screening results: PubChem, several laboratories
# NPR2 activator: GC-B (human) receptor activation; P20594; 370,000 tested, 0.11% active; activation, % at 10 µM; AID 1920062; HEK293-GC-B cells, CNP EC30, cGMP TR-FRET; 0% at EC30 CNP, 100% saturating CNP;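 active means activation at 10 µM reaching about 35% in either raw or pattern-adjusted values, limit read from the data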
# GC-A act: GC-A (human) enzyme activation. P16066. HEK293 GC-A cells, cGMP TR-FRET, EC30 ANP; 0% at EC30 ANP, 100% saturating ANP. activation, % at 10 µM. 370,000 tested, 0.14% active. AID 1671463; in the data active means activation above about 40%
# m5-HT2A agonist: activates the mouse 5-HT2A serotonin receptor. activation, % at 7.6 µM. P35363. 360,000 tested, 0.66% active. CHO-K1 mHTR2A beta-arrestin complementation, luminescence; percent of 30 µM serotonin response;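 active means activation above a run cutoff, the mean activation of all tested compounds plus 3 SD, cut at about 14% in these data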
# MsrA inh: bovine MsrA inhibition; 360,000 tested, 0.75% active; purified bovine MsrA, absorbance read-out; AID 651718; inhibition, % at 15.5 µM; in the data active means inhibition above about 4.5%
# bovine MsrA act: activates bovine MsrA enzyme; purified bovine MsrA, absorbance read-out; activation, % at 10.6 µM; 360,000 tested, 0.3% active; AID 602163; in the data active means activation above about 7.5%
# MOR ag counter: activates human mu opioid receptor in HTR2A counterscreen; shares compounds with m5-HT2A agonist; U2OS OPRM1 beta-arrestin PathHunter, luminescence; DMSO 0%, DAMGO 9.3 µM 100%; activation, % at 9.3 µM; 2,300 tested, 5.3% active;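 active means mean activation above the mean of DMSO-only wells plus 3 SD, cut at about 0.5% in these data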
# Target sequence (P35372 whole entry, looked up): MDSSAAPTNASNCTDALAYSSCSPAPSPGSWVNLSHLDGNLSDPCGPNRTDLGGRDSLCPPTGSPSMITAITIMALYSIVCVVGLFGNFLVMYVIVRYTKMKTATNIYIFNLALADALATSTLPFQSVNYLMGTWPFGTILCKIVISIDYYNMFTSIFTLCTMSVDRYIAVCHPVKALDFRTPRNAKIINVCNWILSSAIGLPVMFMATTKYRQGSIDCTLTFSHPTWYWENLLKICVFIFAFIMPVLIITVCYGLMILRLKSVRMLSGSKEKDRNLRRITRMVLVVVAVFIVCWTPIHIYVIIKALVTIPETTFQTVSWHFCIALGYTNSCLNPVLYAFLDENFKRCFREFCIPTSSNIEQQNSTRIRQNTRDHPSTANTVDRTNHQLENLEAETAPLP
# HTR2A ag conf: mouse HTR2A agonism confirmed; shares compounds with m5-HT2A agonist; activation, % at 7.6 µM; 2,300 tested, 19% active; AID 624381; CHO-K1 PathHunter beta-arrestin recruitment, luminescence; DMSO 0%, 30 µM serotonin 100%;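 active means mean activation across triplicates above the hit threshold derived in the original primary screen, cut at about 15% in these data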
# A number is an active result; . = inactive; / = not tested or not shown. Shown are actives, neighbours in structure and some others; about 1.8% of the full set was active somewhere.
SMILES,NPR2 activator,GC-A act,m5-HT2A agonist,MsrA inh,bovine MsrA act,MOR ag counter,HTR2A ag conf
CCCc1cc2c(O)ccc(O)c2c(=O)o1,.,.,/,.,/,/,/
CN(C)c1ccc2c(c1)OC(N)=C(C#N)C2c1cccc(F)c1 (stereo not given),/,/,.,/,.,/,/
COc1ccc(-c2c(Cc3ccccc3)nc(NC(=O)c3ccccc3)n2Cc2ccccc2)cc1,.,.,/,/,/,/,/
CCc1nnc(NS(=O)(=O)c2ccc(NC(=O)CCC(=O)O)cc2)s1,.,.,15,.,.,.,.
COC(=O)c1sc(S(=O)(=O)NCCCN(C)C)c(C(=O)OC)c1C,.,.,.,.,.,/,/
O=C(O)C1CCCCC1C(=O)NCCc1c[nH]c2ccccc12 (stereo not given),.,.,38,.,.,.,15
C(=C\c1ccccc1)/CN1CCN(C(c2nnnn2C2CCCC2)C2CC2)CC1 (stereo not given),.,.,.,.,.,/,/
O=C1c2ccccc2C(=O)c2c1ccc(O)c2O,.,.,.,.,.,/,/
Cc1ccc2[nH]c(=O)c(CN(CCO)C(=O)N(C)C)cc2c1,.,.,22,.,.,.,.
CC(C)(C)c1ccc(-c2cn(C[C@H](Cc3ccccc3)n3c(=O)c4ccccc4n3Cc3ccccc3)nn2)cc1,.,.,/,/,/,/,/
Cc1c(C(=O)NCc2cccc(C(F)(F)F)c2)sc(=O)n1Cc1ccccc1F,.,.,24.8,.,.,.,.
COc1cccc(CNS(=O)(=O)c2cc3c4c(c2)CCN4C(=O)CC3)c1,.,.,18,.,.,.,.
Cc1cc(C)nc(SCC(=O)Nc2ccc(S(=O)(=O)Nc3ncccn3)cc2)n1,.,.,19,.,.,.,.
Cc1ccccc1C(=O)NC1CCN(CC(=O)Nc2ccc(N(C)C)cc2)CC1,.,.,.,.,.,/,/
CCN(CC)C(=O)Nc1ccc(Br)cc1,.,.,23,.,.,.,.
CCOC(=O)Cn1c(=O)n(Cc2ccc(C)cc2)c(=O)c2cccnc21,.,.,50,.,.,.,.
CCn1c(CNC(=O)c2ccco2)nnc1SCC(=O)Nc1cc(C)c(C)cc1Br,.,.,15,.,.,1.0,.
CCn1c(CNC(=O)c2ccco2)nnc1SCC(=O)Nc1ccccc1Cl,.,.,.,.,.,/,/
COc1cc(/C=N/N=C2/NC(=O)C(Cc3ccc(F)cc3)S2)ccc1O (stereo not given),.,.,.,.,.,/,/
CCOc1cccc(-c2nnc(SCC(=O)Nc3ccc4c(c3)OCO4)n2N)c1,.,.,/,/,/,/,/
CCOC(=O)C1C(=O)C=C(c2ccc([N+](=O)[O-])cc2)CC1c1ccccc1 (stereo not given),.,.,.,.,.,/,/
CCCn1c(N)c(Sc2ccc([N+](=O)[O-])cc2)c(=O)n(CCC)c1=O,.,.,17,.,.,.,.
CCc1noc(C)c1C(=O)Nc1nc(-c2ccccc2)c(C(C)=O)s1,.,.,35,.,.,.,.
Cc1cc(C)c(OCCCNCc2ccccc2)c(Br)c1,.,.,19.9,.,.,.,.
O=C(O)c1cccc2c1Cc1cc([N+](=O)[O-])ccc1-2,.,.,15,.,.,.,.
SMILES,NPR2 activator,GC-A act,m5-HT2A agonist,MsrA inh,bovine MsrA act,MOR ag counter,HTR2A ag conf
Cc1ccc(NC(=O)CCN2C(=O)c3ccccc3C2=O)cc1,.,.,23.0,.,.,.,.
Cc1[nH]n(C(C)(C)C)c(=O)c1Sc1ccc(Cl)cc1,.,.,15.1,.,.,.,18.4
CN1CCc2cccc3c2C1Cc1ccc(O)c(O)c1-3 (stereo not given),.,.,44.5,.,.,0.6,135.0
COCC1CCN(C(=O)C2CCC(=O)N(C3CCCC3)C2)CC1 (stereo not given),.,.,15,.,.,.,.
Brc1ccc(-c2nn3c(-c4ccccc4)nnc3s2)o1,.,.,/,/,/,/,/
CCn1c(COc2ccc(Cl)cc2)nnc1SCC(=O)Nc1ccccc1-c1ccccc1,.,.,/,/,/,/,/
Cn1c(N)c(N2CCCCC2)c(=O)n(CC(=O)Nc2cccc(C#N)c2)c1=O,.,.,20,.,.,.,.
CCOC(=O)CNC(=O)c1cc(OC)cc(OC)c1,.,.,.,.,.,/,/
O=C(NCC(=O)N1CCN(S(=O)(=O)c2ccc3c(c2)OCCO3)CC1)c1ccccc1F,.,.,15.5,.,.,.,.
COc1ccccc1CNC(=O)[C@H](CCSC)NC(=O)[C@@H]1Cc2ccccc2CN1,.,.,.,.,.,/,/
Cc1c(-c2ccccc2)[nH]n2c(=O)c3c(nc12)CCCC3,.,.,44.4,.,.,.,14.7
COc1ccc(C)c2sc(N(CCCN(C)C)C(=O)c3ccc4c(c3)OCCO4)nc12,.,.,21,.,.,.,.
O=C(Cc1cccs1)NCc1ccco1,.,.,.,.,.,/,/
Cc1[nH]n(-c2ccccc2)c(=O)c1N=Nc1ccccc1C(=O)O,.,.,18.2,.,.,.,.
CCOC(=O)CNS(=O)(=O)c1cc(-c2nnc(Nc3ccc4c(c3)OCO4)c3ccccc23)ccc1C,.,.,17.4,.,.,.,.
COc1ccc(/C(O)=C2/C(=O)C(=O)N(CCCN3CCOCC3)C2c2ccc(C(C)C)cc2)cc1 (stereo not given),.,.,14.6,.,.,.,.
CCOC(=O)CS(=O)(=O)c1nc(-c2ccc(F)cc2)cc(C(F)(F)F)n1,/,/,.,/,.,/,/
CCOC(=O)C(=O)N1CCC(C(=O)NC2CCCc3ccccc32)CC1 (stereo not given),.,.,/,/,/,/,/
O=C1[C@@H](CCc2ccccc2)[C@@H]2c3cc4ccccc4cc3C=NN2[C@@H]2c3cc4ccccc4cc3C=NN12,.,.,/,/,/,/,/
COc1ccc(-n2nc(C(=O)NCC(=O)N3CCC(C)CC3)c3ccccc3c2=O)cc1,.,.,15,.,.,.,.
COc1ccc(-n2c(C)cc(=O)[nH]c2=O)cc1,.,.,18,.,.,.,.
Cc1ccc(-n2c(SCC(=O)Nc3ccc4cn[nH]c4c3)nnc2-c2ccccc2)cc1,.,.,/,/,/,/,/
COc1ccc(C(CCOC(=O)Oc2ccccc2)c2cc(OC)c(OC)c(OC)c2)cc1 (stereo not given),.,.,/,/,/,/,/
CC(=O)Nc1ccc(S(=O)(=O)C(C#N)c2nc3ccccc3nc2NCCO)cc1 (stereo not given),.,.,.,.,.,/,/
Cc1cccc(OCc2nnc(SCC(=O)N3CCCCC3)o2)c1,.,.,.,.,.,/,/
